Results taken from PubChem BioAssay.
Unmarked numbers belong to inactive results. For some assays here: Entries with a potency or affinity are not part of this list. Active and inactive are the calls of the source. Unless noted, how the calls were made is not given here.

What was measured:
[1] = antimalarial activity against Dd2 strain (AID 2302;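 active means growth inhibition above 50% at the single 2 µM test dose, taken to imply half-maximal potency below 2 µM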;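 further: 0% = DMSO untreated growth and 100% = chloroquine plus artemisinin killed control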); details: P. falciparum Dd2 in RBCs, LDH growth readout, 72 h; at 2 µM; active compounds read high
[2] = HepG2 cytotoxicity, primary screen, cytotoxicity control for P. falciparum antimalarial project, cell-based, ATP luminescence (AID 2303;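 active means inhibition above 50%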;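 further: 0% = DMSO wells and 100% = digitonin-killed cells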); details: HepG2 viability, 24-48 h, at 10 µM, active compounds read high
[3] = biological target: L-lactate dehydrogenase (Plasmodium falciparum (isolate CDC / Honduras)) (UniProt Q27743); test: PfLDH activity inhibition – cell lysate, 3D7 strain, counter-screen for P. falciparum growth inhibition project (AID 2304);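 further: 0% = vehicle and 100% = reference inhibitor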; details: P. falciparum 3D7 crude extract, LDH APAD/NBT absorbance; at 2 µM; active compounds read high
Sequence of L-lactate dehydrogenase (Plasmodium falciparum (isolate CDC / Honduras)) (Q27743 whole entry, looked up): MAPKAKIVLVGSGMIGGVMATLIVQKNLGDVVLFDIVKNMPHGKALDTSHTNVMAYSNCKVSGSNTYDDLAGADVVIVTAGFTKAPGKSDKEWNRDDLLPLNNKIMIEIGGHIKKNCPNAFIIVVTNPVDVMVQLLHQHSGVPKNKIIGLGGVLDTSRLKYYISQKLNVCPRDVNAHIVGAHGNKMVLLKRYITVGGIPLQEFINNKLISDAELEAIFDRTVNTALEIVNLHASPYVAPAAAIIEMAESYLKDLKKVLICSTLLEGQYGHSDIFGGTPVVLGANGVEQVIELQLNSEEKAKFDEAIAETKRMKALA

[4] = inhibition of 3D7 malaria parasite growth – strain 3D7 (AID 2306);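 further: 0% = DMSO wells and 100% = chloroquine plus artemisinin control wells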; details: P. falciparum 3D7 erythrocytic growth, LDH absorbance, 72 h; at 2 µM; active compounds read high
[5] = biological target: Calcium-dependent protein kinase 1 (Plasmodium falciparum (isolate 3D7)) (UniProt P62344); test: PfCDPK1 kinase inhibitors, biochemical, TCAMS library (AID 1159585; cut-off not given, nearly all actives have IC50 up to about 0.98 µM;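 further: inhibitors leave more ATP so luminescence rises with inhibition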); details: recombinant PfCDPK1, Kinase-Glo ATP depletion luminescence
Sequence of Calcium-dependent protein kinase 1 (Plasmodium falciparum (isolate 3D7)) (P62344 whole entry, looked up): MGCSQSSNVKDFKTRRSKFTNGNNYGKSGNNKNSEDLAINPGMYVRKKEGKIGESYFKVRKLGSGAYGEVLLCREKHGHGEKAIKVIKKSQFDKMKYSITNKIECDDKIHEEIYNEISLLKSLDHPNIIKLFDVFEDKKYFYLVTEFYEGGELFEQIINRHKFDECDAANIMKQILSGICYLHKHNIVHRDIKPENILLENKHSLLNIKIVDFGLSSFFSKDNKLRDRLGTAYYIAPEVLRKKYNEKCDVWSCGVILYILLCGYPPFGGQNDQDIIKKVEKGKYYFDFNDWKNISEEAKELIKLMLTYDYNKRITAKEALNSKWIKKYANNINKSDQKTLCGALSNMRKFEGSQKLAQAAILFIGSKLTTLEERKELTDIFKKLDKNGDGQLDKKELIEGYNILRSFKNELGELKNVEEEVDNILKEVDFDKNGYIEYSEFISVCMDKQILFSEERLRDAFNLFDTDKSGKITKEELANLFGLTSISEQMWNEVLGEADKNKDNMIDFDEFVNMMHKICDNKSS

[6] = biological target: Plasmodium falciparum protein kinase 6 (PK6, PF3D7_1337100) (UniProt Q8IDW1); test: PfPK6 kinase inhibitors, biochemical, TCAMS library (AID 1159586); details: recombinant PfPK6, Kinase-Glo ATP depletion luminescence
Sequence of Plasmodium falciparum protein kinase 6 (PK6, PF3D7_1337100) (Q8IDW1 1-305): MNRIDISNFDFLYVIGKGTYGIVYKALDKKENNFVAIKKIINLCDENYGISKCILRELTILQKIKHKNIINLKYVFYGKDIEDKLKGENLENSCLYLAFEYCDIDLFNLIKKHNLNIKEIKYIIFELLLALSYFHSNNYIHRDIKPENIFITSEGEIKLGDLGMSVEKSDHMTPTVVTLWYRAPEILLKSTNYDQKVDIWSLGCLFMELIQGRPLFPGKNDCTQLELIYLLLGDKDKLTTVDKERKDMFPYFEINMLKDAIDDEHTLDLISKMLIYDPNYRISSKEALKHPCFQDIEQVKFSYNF

[7] = biological target: Protein kinase 7 (PK7), Plasmodium falciparum 3D7 (PF3D7_0213400) (UniProt Q7YTF7); test: inhibition of Plasmodium PK7 catalytic activity – biochemical, TCAMS antimalarial set, Kinase-Glo luminescence (AID 1159587); details: recombinant PfPK7, Kinase-Glo ATP depletion luminescence
Sequence of Protein kinase 7 (PK7), Plasmodium falciparum 3D7 (PF3D7_0213400) (Q7YTF7 1-343): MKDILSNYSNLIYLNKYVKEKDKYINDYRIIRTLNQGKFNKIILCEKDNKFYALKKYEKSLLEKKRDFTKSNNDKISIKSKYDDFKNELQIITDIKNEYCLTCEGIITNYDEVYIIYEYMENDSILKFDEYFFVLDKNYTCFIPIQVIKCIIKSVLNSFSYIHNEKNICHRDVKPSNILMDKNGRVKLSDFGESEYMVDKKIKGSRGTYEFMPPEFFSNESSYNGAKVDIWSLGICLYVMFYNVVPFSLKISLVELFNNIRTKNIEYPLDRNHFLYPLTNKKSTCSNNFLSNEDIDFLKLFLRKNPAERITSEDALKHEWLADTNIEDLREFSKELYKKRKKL

[8] = biological target: Calcium-dependent protein kinase 4 (Plasmodium falciparum (isolate 3D7)) (UniProt Q8IBS5); test: PfCDPK4 kinase inhibitors, biochemical, TCAMS library (AID 1159588; cut-off not given, nearly all actives have IC50 up to about 0.91 µM); details: recombinant PfCDPK4, Kinase-Glo ATP depletion luminescence
Sequence of Calcium-dependent protein kinase 4 (Plasmodium falciparum (isolate 3D7)) (Q8IBS5 whole entry, looked up): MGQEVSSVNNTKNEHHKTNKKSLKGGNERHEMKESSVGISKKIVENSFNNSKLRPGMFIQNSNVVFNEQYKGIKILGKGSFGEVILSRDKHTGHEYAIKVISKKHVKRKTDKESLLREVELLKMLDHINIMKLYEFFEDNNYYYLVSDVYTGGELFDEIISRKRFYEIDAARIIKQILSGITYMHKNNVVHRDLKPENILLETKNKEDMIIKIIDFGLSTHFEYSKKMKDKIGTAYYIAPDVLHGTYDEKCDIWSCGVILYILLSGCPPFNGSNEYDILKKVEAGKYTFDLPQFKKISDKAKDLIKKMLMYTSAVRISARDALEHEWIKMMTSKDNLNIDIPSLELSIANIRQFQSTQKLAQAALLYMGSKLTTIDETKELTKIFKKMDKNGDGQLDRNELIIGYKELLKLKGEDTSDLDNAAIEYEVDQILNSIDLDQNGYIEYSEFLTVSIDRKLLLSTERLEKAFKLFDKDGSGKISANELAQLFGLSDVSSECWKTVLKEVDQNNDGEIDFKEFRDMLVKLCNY

Row | Compound | growth inhibition [1] | inhibition [2] | inhibition [3] | growth inhibition [4] | outcome [5] | outcome [6] | outcome [7] | outcome [8]
1 | FC(F)(F)c1cccc(CNCC2CCN(CC3CCCCC3)CC2)c1 | 24% | 21% | 3% | 101% (active) | inactive | inactive | inactive | inactive
2 | COc1cc(NC(=O)c2ccc3c(=O)n(Cc4ccccc4)c(=S)[nH]c3c2)cc(OC)c1OC | 47% | 6% | -3% | 94% (active) | inactive | inactive | inactive | inactive
3 | O=C(Nc1ccc(Cl)cc1)Nc1ccc(-c2ccc(-c3nc4ccccc4[nH]3)cc2)cc1 | 99% (active) | 47% | 0% | 101% (active) | inactive | inactive | inactive | inactive
4 | O=C(NCc1ccco1)c1ccc(CN2CCN(C(c3ccccc3)c3ccccc3)CC2)cc1 | 92% (active) | 6% | -1% | 96% (active) | inactive | inactive | inactive | inactive
5 | O=C1OC2(CN1CC1CCN(Cc3ccc(O)cc3Cl)C1)c1ccccc1-c1ccccc12 (stereo not given) | 84% (active) | 16% | 2% | 84% (active) | inactive | inactive | inactive | inactive
6 | Cc1cccc2[nH]c(-c3cccc(-c4cccc(NC(=O)c5ccncc5)c4)c3)nc12 | 78% (active) | 22% | -3% | 100% (active) | inactive | inactive | inactive | inactive
7 | COc1ccc2nccc([C@@H](O)CN3CCC(NC(=O)c4ccc5nc(-n6cccc6)sc5c4)CC3)c2c1 | 40% | 26% | -2% | 90% (active) | inactive | inactive | inactive | inactive
8 | c1ccc2cc3c(NCCN4CCOCC4)ccnc3cc2c1 | 98% (active) | -1% | -1% | 99% (active) | inactive | inactive | inactive | inactive
9 | CCC(=O)Nc1nnc(Cc2ccc(OC)c(OC)c2)s1 | 1% | -4% | -2% | 93% (active) | inactive | inactive | inactive | inactive
10 | Oc1ccc2c(c1NCC1CCCCC1)CCCC2 | 99% (active) | 11% | 0% | 99% (active) | inactive | inactive | inactive | inactive
11 | CCOc1c(CCNCCCCNCCc2ccc3ccccc3c2OCC)ccc2ccccc12 | 87% (active) | 100% (active) | -3% | 94% (active) | inactive | inactive | inactive | inactive
12 | Cc1ccc(CNC(=O)[C@H](CC(C)C)Nc2cc(C)nc(NCc3ccccc3C)n2)cc1 | 35% | 3% | 1% | 87% (active) | inactive | inactive | inactive | inactive
13 | CCOc1c(OC)ccc2c1CCN(CCN1CCC(NC(=O)c3ccc(-c4cccc(C(F)(F)F)c4C(F)(F)F)cc3)CC1)C2 | 57% (active) | 30% | -7% | 102% (active) | inactive | inactive | inactive | inactive
14 | COc1ccc2nccc(N(C)CC3(O)CCN(CCc4ccc5c(c4)OCCO5)CC3)c2n1 | 96% (active) | 15% | -3% | 100% (active) | inactive | inactive | inactive | inactive
15 | O=C(NCc1cccc(F)c1)Nc1cccc(-c2cccc(-c3nc4ccccc4[nH]3)c2)c1 | 27% | 28% | -1% | 96% (active) | inactive | inactive | inactive | inactive
16 | NS(=O)(=O)c1ccc(CNc2ccc3ncc(-c4ccc(Cl)cc4)n3n2)cc1 | 99% (active) | 26% | -4% | 96% (active) | inactive | inactive | inactive | inactive
17 | O=c1c(NCCCN(Cc2ccc(F)cc2)c2ccccn2)c(NCc2ccncc2)c1=O | 95% (active) | 30% | 3% | 101% (active) | inactive | inactive | inactive | inactive
18 | Cn1ccnc1CCC(=O)Nc1ccc(Cl)cc1C(=O)Nc1ccc(Cl)cc1 | 3% | 28% | 4% | 92% (active) | inactive | inactive | inactive | inactive
19 | O=C(NCc1ccc(C(F)(F)F)cc1)c1cccc(-c2nnc(-c3cccc(-c4cncnc4)c3)o2)c1 | 79% (active) | 13% | -2% | 96% (active) | inactive | inactive | inactive | inactive
20 | CN1CCC(C(=O)N(Cc2ccc(-c3ccc(CNCCc4ccc(S(C)(=O)=O)cc4)cn3)cc2)C2CCN(Cc3ccccc3)CC2)CC1 | 95% (active) | 11% | -5% | 102% (active) | inactive | inactive | inactive | inactive

Row | Compound | growth inhibition [1] | inhibition [2] | inhibition [3] | growth inhibition [4] | outcome [5] | outcome [6] | outcome [7] | outcome [8]
21 | O=C(N[C@@H](CC1CCCCC1)C(=O)NC1CCCCCC1)c1ccc(O)c(-c2ccc(Cl)c(Cl)c2)c1 | 100% (active) | -3% | -2% | 99% (active) | inactive | inactive | inactive | inactive
22 | Cc1[nH]c(C)c(-c2ccc(Oc3cccc(Cl)c3)cc2)c(=O)c1Br | 97% (active) | 46% | 3% | 98% (active) | inactive | inactive | inactive | inactive
23 | CC(Oc1ccc(C(=O)c2ccc(F)cc2)cc1)C(=O)N1CCc2ccccc21 (stereo not given) | 95% (active) | 9% | 1% | 95% (active) | inactive | inactive | inactive | inactive
24 | COc1cc(C(C)C)ccc1N1CCN(CCCCNC(=O)c2ccc(NC(=O)c3ccc(Cl)cc3)cc2)CC1 | 81% (active) | 25% | 3% | 98% (active) | inactive | inactive | inactive | inactive
25 | COc1ccc2nccc([C@@H](O)CN3CCC(NCc4nc5ccc(F)cc5[nH]4)CC3)c2c1 | 4% | 20% | -2% | 100% (active) | inactive | inactive | inactive | inactive
26 | COc1ccc(-c2cccc(NC(=O)c3cccc(Cl)c3)c2)cc1CNC(C)C | 8% | 15% | -2% | 102% (active) | inactive | inactive | inactive | inactive
27 | Nc1c2c(nc3ccc(C(=O)Nc4cc(I)c(O)c(I)c4)cc13)CCCC2 | 64% (active) | 14% | 0% | 96% (active) | inactive | inactive | inactive | inactive
28 | CCC(C)NCc1c(O)ccc2c(CNC(C)CC)c(O)ccc12 (stereo not given) | 31% | 14% | 2% | 100% (active) | inactive | inactive | inactive | inactive
29 | COc1cc(Nc2nccc(N3CCC(NC(=O)c4cccc(NC(C)=O)c4)C3)n2)cc(OC)c1OC (stereo not given) | 68% (active) | 9% | -6% | 98% (active) | inactive | inactive | inactive | inactive
30 | CC(Cc1ccc(CN2CCN(Cc3ccccc3)CC2)cc1)NCC(O)c1cccc(C(F)(F)F)c1 (stereo not given) | 98% (active) | 51% (active) | -7% | 97% (active) | inactive | inactive | inactive | inactive
31 | COC(=O)c1ccc(NC(=O)c2ccc(CCN3CCC(c4nc(COCC(F)(F)F)c(-c5ccc(F)cc5)o4)CC3)cc2)cc1 | 37% | 22% | -5% | 89% (active) | inactive | inactive | inactive | inactive
32 | CN(C)CCn1c(=N)n(CC(O)c2ccc(Cl)c(Cl)c2)c2ccccc21 (stereo not given) | 6% | 20% | -2% | 99% (active) | inactive | inactive | inactive | inactive
33 | CCc1cc(-c2onc(C)c2-c2cc3ccccc3o2)c(O)cc1OC | 33% | 48% | -2% | 95% (active) | inactive | inactive | inactive | inactive
34 | N#Cc1ccc2c(c1)CCN(CCC1CCC(NC(=O)/C=C/c3c[nH]c4c(Br)cccc34)CC1)CC2 (stereo not given) | 65% (active) | 32% | 0% | 101% (active) | inactive | inactive | inactive | inactive
35 | Cc1[nH]c(C)c(-c2ccc(-c3ccc(OCC(F)(F)F)cc3)nc2)c(=O)c1Cl | 96% (active) | 3% | 4% | 94% (active) | inactive | inactive | inactive | inactive
36 | COCCCN=C(N)c1ccc(NC(=O)c2ccc(C(=O)Nc3ccc(C(N)=NCCCOC)cc3)cc2)cc1 | 99% (active) | 33% | -2% | 100% (active) | inactive | inactive | inactive | inactive
37 | CCOC(=O)C1=C(C)N=c2sc(=Cc3cc(Cl)ccc3O)c(=O)n2C1c1ccc2c(c1)OCO2 (stereo not given) | 91% (active) | -2% | -1% | 96% (active) | inactive | inactive | inactive | inactive
38 | O=C(NCCc1ccccc1)N(Cc1ccccc1-c1ccc(CNCCc2ccccc2)cc1)C1CCN(Cc2ccccc2)CC1 | 91% (active) | 99% (active) | 5% | 97% (active) | inactive | inactive | inactive | inactive
39 | COc1cc(OC)c(NC(=O)Nc2ccnc3ccccc23)cc1Cl | 9% | 19% | -2% | 97% (active) | inactive | inactive | inactive | inactive
40 | CCCc1cc(Cc2cnc(N)nc2N)cc2c1OC(C)C2C (stereo not given) | 0% | 32% | -3% | 98% (active) | inactive | inactive | inactive | inactive
